Compounds with a hit are over-represented: about 6.6% of the library has one in this group of screens.
Anthrax LF prot = anthrax lethal factor protease inhibition. P15917. multiplex microsphere protease cleavage assay, LF. inhibition, % at 10 µM. 360,000 tested, 0.12% active. AID 588501; in the data active means inhibition above about 30%; inconclusive means no clear call, values can overlap the other calls; further: plate controls were buffer without enzyme for full effect and enzyme alone for no effect
BoNT-F LC inh = inhibitors of Botulinum neurotoxin F light chain protease; Multiplex microsphere protease cleavage assay, flow cytometry; inhibition, % at 10 µM; 360,000 tested, 0.22% active; AID 588497; in the data active means inhibition above about 35%, passing the limit was not always enough; inconclusive means no clear call, values can overlap the other calls; further: plate controls were buffer without enzyme for full effect and enzyme alone for no effect
Bead autofluor = compound fluorescence in toxin protease inhibitor counterscreen; compound autofluorescence counterscreen, microsphere flow cytometry; stronger effect = higher value; fluorescence intensity (no concentration beside the values); 360,000 tested, 3.1% active; in the data active means fluorescence intensity above about 16000; inconclusive means no clear call, values can overlap the other calls
BoNT A protease = inhibitors of Botulinum neurotoxin A light chain protease; multiplex microsphere protease substrate cleavage, flow cytometry; inhibition, % at 10 µM; 360,000 tested, 0.17% active; AID 588499; in the data active means inhibition above about 30%; inconclusive means no clear call, values can overlap the other calls; further: plate controls were buffer without enzyme for full effect and enzyme alone for no effect
GDH-TPI counter-1 = inhibits GDH-TPI coupling enzymes, artifact for Mtb FBA screen; GDH-TPI coupled enzyme counterscreen, NADH absorbance; inhibition, % at 4.8 µM; 360,000 tested, 1.2% active; AID 588335; in the data active means inhibition above about 30%;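 further: 0% = DMSO wells and 100% = wells lacking the enzyme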
Mtb FBA inh = inhibitors of M. tuberculosis fructose-bisphosphate aldolase. purified M. tuberculosis FBA, fluorescence read-out. inhibition, % at 1 µM. AID 588726. 360,000 tested, 2.3% active;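 further: 0% = vehicle and 100% = reference inhibitor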
Target sequence (P9WQA3 whole entry, looked up): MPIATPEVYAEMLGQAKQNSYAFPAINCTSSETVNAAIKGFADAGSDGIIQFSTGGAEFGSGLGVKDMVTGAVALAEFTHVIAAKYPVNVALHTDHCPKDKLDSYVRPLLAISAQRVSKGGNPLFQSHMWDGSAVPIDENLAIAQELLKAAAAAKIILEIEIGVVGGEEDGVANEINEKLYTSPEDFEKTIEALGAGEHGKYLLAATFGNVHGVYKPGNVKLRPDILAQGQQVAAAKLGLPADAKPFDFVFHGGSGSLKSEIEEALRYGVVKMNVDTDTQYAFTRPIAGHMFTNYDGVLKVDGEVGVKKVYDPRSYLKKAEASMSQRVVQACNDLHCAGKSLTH
Mtb FBA confirm = Mtb FBA inhibition, confirmed | 5,600 tested, 78% active | shares compounds with Mtb FBA inh | inhibition, % at 1 µM | purified M. tuberculosis FBA, fluorescence read-out;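 further: 0% = vehicle wells and 100% = reference inhibitor wells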
GDH-TPI counter-2 = GDH-TPI inhibition counter-screen for FBA inhibitors; inhibition, % at 1 µM; shares compounds with Mtb FBA inh; 5,600 tested, 81% active; AID 652141; GDH-TPI coupled enzyme counterscreen, fluorescence; in the data active means inhibition above about 10%
Active calls of the source: *; ? = inconclusive; / = no result given; + = active, no number. Unless noted, no stated cut-off is given here; in the data, active means inhibition above about 27%; inactive means the rest.

SMILES	Anthrax LF prot	BoNT-F LC inh	Bead autofluor	BoNT A protease	GDH-TPI counter-1	Mtb FBA inh	Mtb FBA confirm	GDH-TPI counter-2
CC(C)(C)c1ccc(C(=O)O[C@H]2[C@H](Cc3ccccc3)NS(=O)(=O)[C@H]3C[C@@H]4C=C[C@]23O4)cc1	-1	0	3157	0	13	0	/	/
CC(=O)N1CCC2(CC1)CC(=O)c1cc(OCC(=O)NCc3ccco3)ccc1O2	0	5	10962	0	13	35*	121*	80*
COc1cccc(Nc2ccc(C(=O)O)cc2N)c1	8	4	3600	0	15	62*	49*	49*
COC(=O)c1ccc2c(=O)sc(N3CCC(C(N)=O)CC3)nc2c1	2	12	5163	4	-2	40*	72*	61*
COc1ccc2oc(C(=O)OCC(=O)N3CCC(C)CC3)c(C)c2c1	-1	3	5667	1	12	44*	9	1
CC(C)=C(C#N)c1nc2ccccc2s1	-1	-14	11486	-2	-5	-1	/	/
COc1ccc(S(=O)(=O)N2CCOCC2)cc1NC(=O)c1ccc(=O)[nH]c1	1	-2	5414	-1	-4	-3	/	/
CCCc1cc(=O)oc2cc(C)cc(OCC(=O)NCCCn3ccnc3)c12	1	2	5772	0	8	57*	88*	65*
COc1ccc2oc(C(=O)OCC(=O)N(C)c3ccccc3)c(C)c2c1	-2	5	5689	2	-2	35*	128*	101*
COc1ccc2c(CC(=O)N[C@@H](Cc3ccccc3)C(=O)O)cc(=O)oc2c1	14	-38	4102	-4	18	101*	100*	86*
Cc1cc(=O)oc2cc(OCC(=O)N3CCN(Cc4ccccc4)CC3)ccc12	0	-7	3009	0	17	35*	9	-3
CCOc1ccccc1/C=C(/NC(=O)c1ccccc1)C(=O)N1CCCCC1	-4	2	?	2	9	3	/	/
Cc1ccc2nc(C3CCCCC3)c(Cc3cccc(F)c3)n2c1	8	-17	4303	-1	/	14	/	/
CCn1ncc(-c2ccnc3cc(C(=O)O)nn23)c1C	5	28	5069	4	9	68*	137*	131*
COc1ccccc1CNC(=O)COC(=O)c1nccnc1N	-5	0	6652	-1	0	48*	9	-6
N#Cc1nc(-c2ccc(OCc3ccccc3)cc2)oc1NCc1cccnc1	-2	4	2813	-1	8	7	/	/
CCSc1nc2c(c(=O)[nH]1)C(c1ccc(C)cc1)C1=C(CCCC1=O)N2 (centres undefined)	-7	2	4548	0	6	29*	148*	126*
CCOC(=O)CN(c1ccccn1)S(=O)(=O)c1ccccc1	-2	-6	4527	0	8	35*	-2	-5
CN(CC(=O)NCCc1ccc(Cl)cc1)S(=O)(=O)c1cccs1	-5	14	3536	0	7	-1	/	/
CCn1c(SCC(=O)N2CCOCC2)nnc1-c1cccs1	-3	-4	4863	0	6	70*	142*	117*
CCCCN(C=O)c1c(CC)nc2ccc(C(=O)NCCc3ccccn3)cn12	-3	2	3404	0	5	1	/	/
Cc1c2n(c3ccccc13)CCC2=O	4	17	4183	0	6	28*	77*	68*
CCOC(=O)Nc1c2ccccc2nc2ccccc12	12	?	4825	-1	12	95*	114*	77*
CCn1nc2cc(C(=O)NCCc3cccs3)ccc2c1OC	1	0	3958	0	4	41*	+	196*
O=Cc1c(-c2ccc(Cl)cc2)oc2ccc(O)cc12	/	/	/	/	1	0	/	/
SMILES	Anthrax LF prot	BoNT-F LC inh	Bead autofluor	BoNT A protease	GDH-TPI counter-1	Mtb FBA inh	Mtb FBA confirm	GDH-TPI counter-2
N=c1c(S(=O)(=O)c2ccc(Cl)cc2)cc2c(=O)n3ccccc3nc2n1Cc1ccco1	0	6	5769	1	15	56*	142*	107*
Cc1cc(OC(C)C(=O)NCc2ccncc2)c2c3c(c(=O)oc2c1)CCC3 (centres undefined)	-5	-5	6530	-2	9	64*	133*	93*
O=S(=O)(c1cccs1)N1CN(Cc2ccccc2)c2nc3ccccc3nc21	2	0	2372	0	36*	32*	40*	27*
Cc1ccc(C(=O)N2CCN(C(=O)C3CCCO3)CC2)cc1 (centres undefined)	-3	-5	4041	0	-7	0	/	/
O=C(NCC1CCCO1)C(=O)N/N=C/c1cc(Cl)ccc1O (centres undefined)	0	-4	4252	0	16	1	/	/
COc1ccc(C)cc1NC(=O)CNC(c1ccccc1)c1ccc(C)cc1 (centres undefined)	4	-18	3841	-2	8	2	/	/
Cn1c(SCC(=O)Nc2sccc2C#N)nnc1C1CC1	-10	-9	3165	0	14	-3	/	/
CSc1nc(N2CCN(c3ccccc3Cl)CC2)c2ccccc2n1	-5	-9	5233	0	17	-1	/	/
Cc1ccc(OCC(=O)Nc2cccnc2Cl)cc1C	-3	-15	3035	1	3	-1	/	/
Cc1c(OCC(=O)NCCCn2ccnc2)ccc2c3c(c(=O)oc12)CCC3	1	-1	5713	-1	8	14	/	/
Cc1c(C)c2ccc(OC(C)C(=O)NCCCN3CCOCC3)c(C)c2oc1=O (centres undefined)	0	-8	6372	-2	-1	32*	74*	60*
Cc1csc2ncc(C(=O)Nc3ccon3)c(=O)n12	3	1	8162	2	19	55*	124*	105*
CC(C)(C)c1ccc(C(=O)N2CCC2(C)C(=O)NCc2ccc3c(c2)OCO3)cc1 (centres undefined)	-5	-7	3759	-1	-12	-1	/	/
Cc1c(SCCO)c(=O)[nH]c2cc3c(cc12)OCO3	1	5	11161	0	17	35*	127*	120*
NC(=O)c1ncn([C@@H]2O[C@H](CNCc3ccc(-c4cc(C(F)(F)F)ccc4Cl)o3)[C@@H](O)[C@H]2O)n1	-9	-8	3924	0	6	3	/	/
CCOc1cc(/C=N/NC(=O)CCCC(=O)NC2CCCCC2)ccc1O	0	4	2016	0	12	56*	24	14*
C=CCn1c(O)c(C(CC)=NCCCO)c(=O)[nH]c1=O	2	-3	3273	-1	-1	0	/	/
